The values that follow come from PubChem BioAssay (Tox21).

Test [1] in a line: A CellTox Green Cytotoxicity Assay to monitor cytotoxicity in HepG2 cells - 16 hour (AID 1224876). Note: nearly all actives have a fitted effect of over 45% in size. Note: potency is the fitted concentration of half-maximal effect. In short, it runs like this:
(§1)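 Using 1536-well format, dye-containing HepG2 suspension was seeded, allowed 5 h at 37 C/5% CO2, dosed by pintool with compounds, positive and negative controls, and imaged for fluorescence across 40 h.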

Test [2] can be described thus: qHTS RealTime-Glo MT Cell Viability Assay in HepG2 cells - 32 hour (AID 1224877). Note: nearly all actives have a fitted effect of over 55% in size. In short, it runs like this: (§2)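 HepG2 cells were seeded at 600 cells/well together with NanoLuc luciferase and a cell-permeant prosubstrate, preincubated 5 h at 37 C/5% CO2, then pin-dosed with compounds in DMSO. Nonlytic luminescence from viable cells was read at each time point.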
A short description of test [3]: A CellTox Green Cytotoxicity Assay to monitor cytotoxicity in HepG2 cells - 24 hour (AID 1224878). Note: nearly all actives have a fitted effect of over 45% in size. Note: potency is the fitted concentration of half-maximal effect. Summed up: as §1
The nature of test [4]: A CellTox Green Cytotoxicity Assay to monitor cytotoxicity in HepG2 cells - 40 hour (AID 1224879). Note: nearly all actives have a fitted effect of over 40% in size. Note: potency is the fitted concentration of half-maximal effect. Summed up:
as §1

Test [5] is described as follows: qHTS RealTime-Glo MT Cell Viability Assay in HEK293 cells - 0 hour (AID 1224880). Note: top concentration of the series differs between compounds; nearly all actives have a fitted effect of over 45% in size. Summed up: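 Viable HEK293 cells reduce a cell-permeant prosubstrate; the product diffuses out and is consumed by NanoLuc in the medium to give light. Compounds went in after a 5 h incubation and plates were read over the treatment course.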
Test [6] can be described thus: A CellTox Green Cytotoxicity Assay to monitor cytotoxicity in HEK293 cells - 32 hour (AID 1224881). Note: nearly all actives have a fitted effect of over 40% in size. Summed up:
(§3)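 Fluorescence intensity, read at 0, 8, 16, 24, 32 and 40 h of compound treatment, reflected dye binding to DNA of dead HEK293 cells; compounds (23 nL, DMSO) were added 5 h after plating cells with reagent.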

Test [7] is described as follows: A CellTox Green Cytotoxicity Assay to monitor cytotoxicity in HepG2 cells - 0 hour (AID 1224882). Note: nearly all actives have a fitted effect of over 35% in size. In short, it runs like this:
as §1

Test [8] is described as follows: A CellTox Green Cytotoxicity Assay to monitor cytotoxicity in HepG2 cells - 32 hour (AID 1224883). Note: nearly all actives have a fitted effect of over 50% in size. Note: potency is the fitted concentration of half-maximal effect. Summed up:
as §1

Test [9] is described as follows: A CellTox Green Cytotoxicity Assay to monitor cytotoxicity in HEK293 cells - 8 hour (AID 1224884). Note: nearly all actives have a fitted effect of over 35% in size. In short, it runs like this: as §3
Test [10] is described as follows: qHTS RealTime-Glo MT Cell Viability Assay in HepG2 cells - 16 hour (AID 1224885). Note: nearly all actives have a fitted effect of over 50% in size. In short, it runs like this: as §2

SMILES strings stand for the structures. “And” between values parts separate entries of the source, which are not always exact repeats. Equal entries are not always repeated. Inconclusive results are not listed. Where a structure was tested more than once in an assay, its records may differ in their call. The source made the active and inactive calls. Calls come from the whole dose curve; as a rule, active = well fitted curve in the direction sought with a large enough effect in the repeat runs; inconclusive = weak or mixed curves; inactive = no such curve, though single readings can be large; an effect the other way counts as inactive or inconclusive.
% is set by controls: 0 for no effect and ±100 for the full control effect.

As for `CCc1cccc(C)c1N`, the Potency result in test [1], in [3], in test [4], in test [5], in test [6] and in [8] was “inactive” each time. Moreover, the call in test [2], in test [7] and in test [9] was inactive.
As for `CC[C@H](C)C(=O)O[C@H]1C[C@@H](C)C=C2C=C[C@H](C)[C@H](CC[C@@H]3C[C@@H](O)CC(=O)O3)[C@H]21`, the Potency in test [1] was 49.6 µM (active) and inactive and 16.9 µM (active); in test [3] it was 24.9 µM (active) and 10.7 µM (active); in test [4], 7.01 µM (active) and 21.8 µM (active) and 9.52 µM (active); in test [8], 11.1 µM (active) and 17.3 µM (active) and 9.52 µM (active). Moreover, the result in [2], in test [7] and in [9] was inactive. Besides, the Potency result in [5] and in test [6] was “inactive” throughout.
For the molecule `CC(O)COCC(C)O` (stereo not given), the Potency entry in [1], in [3], in test [4], in test [5], in [6] and in test [8] was “inactive” each time. For the same molecule, the molecule was called inactive in test [2], in test [7] and in [9].
Consider `O=S(=O)(O)c1ccc2ccccc2c1`, for which the Potency result in test [1], in test [3], in test [4], in [5], in test [6] and in test [8] was “inactive” each time. In addition, the outcome in test [2], in [7], in [9] and in [10] was inactive.
On to `CCN(CC)CCCC(C)Nc1ccnc2cc(Cl)ccc12` (stereo not given), for which the cytotoxicity increase in test [1] is -7.78% [at 6.97 µM] (inactive) and 19.1% [at 15.8 µM] (inactive); in [4] it was -6.76% [at 6.97 µM] (inactive) and 37% [at 15.8 µM] (inactive); in [6], -12.6% [at 6.97 µM] (inactive) and 3.44% [at 15.8 µM] (inactive); in test [8], -6.83% [at 6.97 µM] (inactive); in test [9], -10.7% [at 6.97 µM] (inactive) and -2.14% [at 15.8 µM] (inactive). The activity change, negative = cytotoxic in test [2] was 11.1% [at 6.97 µM] (inactive) and -5.44% [at 15.8 µM] (inactive); in test [10], 1.09% [at 6.97 µM] (inactive) and -5.7% [at 15.8 µM] (inactive). The cytotoxicity in test [3] was -7.44% [at 6.97 µM] (inactive); in test [7], -5% [at 6.97 µM] (inactive) and 4.14% [at 15.8 µM] (inactive). The activity change, negative = cytotoxicity in test [5] was -2.92% [at 6.97 µM] (inactive) and -5.73% [at 15.8 µM] (inactive).
In the case of `CCCCCCCCCCCCOCCO`, the Potency result in test [1], in test [3], in test [4], in test [5], in test [6] and in [8] was “inactive” each time. For the same molecule, the call in test [2], in [7], in test [9] and in [10] was inactive.
Turning to `CC(C)c1ccc(S(=O)(=O)O)cc1`, the Potency entry in [1], in [3], in test [4], in test [5], in test [6] and in [8] was “inactive” in each case. Besides, the molecule was called inactive in test [2], in test [7], in test [9] and in [10].
As for `O=C(O)c1cc(O)c(O)c(O)c1`, the Potency result in test [1], in test [3], in [4], in [5], in test [6] and in test [8] was “inactive” throughout. Further, the outcome in test [2], in test [7] and in test [9] was inactive.
As for `COS(C)(=O)=O`, the Potency result in [1], in test [3], in test [4], in test [5], in [6] and in [8] was “inactive” each time. For the same molecule, the call in test [2], in test [7] and in test [9] was inactive.
As for `CCCCC(CC)COC(=O)C(C#N)=C(c1ccccc1)c1ccccc1` (stereo not given), the Potency entry in test [1], in test [3], in test [4], in test [5], in test [6] and in test [8] was “inactive” throughout. The call in test [2], in [7] and in [9] was inactive.
For the molecule `CC(c1cc2ccccc2s1)N(O)C(N)=O` (stereo not given), the Potency result in test [1], in [3], in test [4], in [5], in [6] and in test [8] was “inactive” each time. The call in test [2], in test [7], in test [9] and in [10] was inactive.
Take `CC(=O)c1ccccc1`: the Potency result in [1], in test [3], in [4], in test [5], in test [6] and in test [8] was “inactive” each time. For the same molecule, the molecule was classed as inactive in [2], in test [7] and in test [9].
Take `CN(C)CCCN`: the Potency result in test [1], in test [3], in test [4], in test [5], in test [6] and in test [8] was “inactive” throughout. Also, the call in test [2], in test [7] and in test [9] was inactive.
With `O=C=NCCCCCCN=C=O`, the Potency entry in test [1], in [3], in test [4], in [5], in test [6] and in test [8] was “inactive” in each case. Besides, the outcome in [2], in test [7] and in [9] was inactive.
As for `ON=C1CCCCC1`, the Potency entry in [1], in test [3], in test [4], in [5], in [6] and in test [8] was “inactive” throughout. Further, the molecule was called inactive in test [2], in test [7] and in [9].
Turning to `O=P(OC(CCl)CCl)(OC(CCl)CCl)OC(CCl)CCl`, the Potency entry in test [1], in [3], in test [4], in [5], in test [6] and in test [8] was “inactive” each time. The molecule was classed as inactive in test [2], in test [7] and in [9].
Take `CCCCCCCCC/C=C/CC1CC(=O)OC1=O` (stereo not given): the Potency entry in test [1], in [3], in test [4], in test [5], in [6] and in [8] was “inactive” throughout. Further, the molecule was classed as inactive in test [2], in test [7] and in test [9].
On to `CC1=CC(=O)NS(=O)(=O)O1`, for which the Potency result in [1], in test [3], in [4], in [5], in test [6] and in [8] was “inactive” throughout. Also, the call in [2], in test [7], in [9] and in [10] was inactive.
Turning to `CCCCCCCCCC`, the Potency entry in [1], in test [3], in [4], in [5], in test [6] and in [8] was “inactive” each time. Moreover, the outcome in test [2], in [7], in test [9] and in test [10] was inactive.
`CCCCCCOCCO`: the Potency result in test [1], in test [3], in test [4], in [5], in test [6] and in test [8] was “inactive” in each case. Besides, the molecule was called inactive in [2], in test [7], in test [9] and in test [10].
As to `CC(C)(C)[C@@H](O)[C@@H](Cc1ccc(Cl)cc1)n1cncn1`, the Potency result in test [1], in test [3], in test [4], in test [5], in [6] and in test [8] was “inactive” each time. The molecule was classed as inactive in [2], in [7] and in test [9].
Turning to `Cc1occc(=O)c1O`, the Potency result in test [1], in [3], in [4], in test [5], in [6] and in [8] was “inactive” throughout. In addition, the result in [2], in [7] and in [9] was inactive.
Consider `C=C(C)C(=O)Nc1ccc(Cl)c(Cl)c1`, for which the Potency entry in test [1], in test [3], in test [4], in [5], in [6] and in test [8] was “inactive” in each case. Also, the molecule was classed as inactive in test [2], in test [7], in test [9] and in test [10].
In the case of `CCCCCCCCCCCCc1ccccc1`, the Potency result in test [1], in test [3], in test [4], in test [5], in test [6] and in [8] was “inactive” in each case. For the same molecule, the result in test [2], in [7] and in [9] was inactive.
